Bead autofluor = flagged as autofluorescent in microsphere protease counterscreen. compound autofluorescence counterscreen, microsphere flow cytometry; hits give high values. AID 624483. hit rate 3.1% among 360,000. fluorescence intensity (no concentration beside the values); in the data active = fluorescence intensity above about 16000; inconclusive = no clear call, values can overlap the other calls
3CLpro inhibitor = SARS-CoV 3CLpro protease inhibition | P0C6X7 | hit rate 0.14% among 290,000 | recombinant SARS-CoV 3CLpro, quenched FRET peptide cleavage | inhibition, % at 6 µM | AID 1706; in the data active = inhibition above about 12%
VHR inh abs = DUSP3 (human) phosphatase inhibition; AID 1654; recombinant VHR phosphatase, pNPP absorbance; hit rate 0.52% among 290,000; inhibition, % at 13.3 µM; P51452; in the data active = inhibition above about 50%
Target sequence (P51452 whole entry, looked up): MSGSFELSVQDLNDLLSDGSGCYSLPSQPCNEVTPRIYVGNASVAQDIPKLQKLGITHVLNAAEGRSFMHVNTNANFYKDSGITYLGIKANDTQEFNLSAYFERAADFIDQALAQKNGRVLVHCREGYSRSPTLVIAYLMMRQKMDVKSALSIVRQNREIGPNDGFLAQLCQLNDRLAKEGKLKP
BoNT F protease = BoNT F light chain protease inhibition; inhibition, % at 10 µM; hit rate 0.22% among 360,000; Multiplex microsphere protease cleavage assay, flow cytometry; AID 588497; in the data active = inhibition above about 35%, passing the limit was not always enough; inconclusive = no clear call, values can overlap the other calls; note: plate controls were buffer without enzyme for full effect and enzyme alone for no effect
Anthrax LF inh2 = blocks Bacillus anthracis lethal factor protease. hit rate 0.12% among 360,000. inhibition, % at 10 µM. multiplex microsphere protease cleavage assay, LF. P15917; note: plate controls were buffer without enzyme for full effect and enzyme alone for no effect
BoNT-A LC inh2 = BoNT A light chain protease inhibition; multiplex microsphere protease substrate cleavage, flow cytometry; hit rate 0.17% among 360,000; AID 588499; inhibition, % at 10 µM; note: plate controls were buffer without enzyme for full effect and enzyme alone for no effect
* = called active by the depositor; ? = inconclusive; . = not tested or not shown. A selection: hits, their analogues and other compounds. The true share with any hit is near 3.9%. Cut-off read from the data, not from the text of the source, unless noted: active = inhibition above about 30%; inconclusive = no clear call, values can overlap the other calls; inactive = below that.

SMILES	Bead autofluor	3CLpro inhibitor	VHR inh abs	BoNT F protease	Anthrax LF inh2	BoNT-A LC inh2
COc1ccccc1C1Nc2ccccc2NC2=C1C(=O)CC(C)(C)C2 (stereo not drawn)	3659	-1	9	37*	3	-1
O=C(NCc1cccnc1)c1csc([C@@H]2O[C@H](CO)[C@H](O)[C@H](O)[C@H]2O)n1	2894	.	.	1	-4	0
O=S(=O)(Nc1ccc2c(c1)nc1n2CCOC1)c1ccc(Cl)cc1	22037*	-1	-1	2	2	1
CCOC(=O)N1CCN(C(=O)CSCc2nc(-c3ccccc3C)oc2C)CC1	16597*	3	25	-3	-4	-1
CC1CC(NS(=O)(=O)c2cccs2)CC(C)(C)C1 (stereo not drawn)	7037	3	24	-4	4	1
CC#CCCCC(=O)Nc1cccc(C(=O)O)c1	19921*	2	5	7	-4	6
O=S(Cc1ccccc1)CC(O)(c1ccccc1)c1ccccc1 (stereo not drawn)	21390*	8	7	-4	-2	-2
O=C(Cc1c(C(=O)O)[nH]c2ccccc12)NCCN1CCN(c2ccccc2F)CC1	23477*	4	15	-4	0	?
CCOc1ccccc1Nc1nc2ccccc2n2cnnc12	4075	-4	8	-1	-5	-1
CCCCn1c(-c2csc(CC)c2)n[nH]c1=S	2578	-1	12	0	-1	0
CCC(=O)Nc1ccc(C(=O)CSc2nnc(-c3ccc(O)cc3)n2CC2CCCO2)cc1 (stereo not drawn)	23574*	4	25	-1	-2	-1
Cc1ccc(-c2ccc(CCC(=O)O)n2-c2ccc(O)cc2)cc1	10421	2	13	-1	-1	2
CCOC(=O)/C(=C/C=C1\Sc2cc(C)c(C)cc2N1CC)C(C)=O	16482*	-4	6	20	23	40*
COc1cc(C2=NOC(C(=O)N3CCOCC3)C2)cc(OC)c1OC (stereo not drawn)	24903*	-4	17	-6	-2	?
O=C1CSc2ccccc2N1Cc1ccccc1F	24057*	-1	3	-3	2	-2
O=C(NCc1ccco1)c1ccccc1NS(=O)(=O)c1ccc(Br)s1	22236*	5	26	0	-4	0
O=C(Nc1nnc([C@@H]2C[C@H](O)[C@@H](CO)O2)s1)c1c(F)cccc1F	2921	.	.	-9	-2	0
COc1ccc2c(C)cc(SCC(=O)c3ccc4c(c3)OCO4)nc2c1	23435*	0	14	1	-3	?
COC(=O)C(=N/Nc1ccccc1C(=O)OC)/C(C)=N/O	4604	1	9	?	10	6
CCCn1nc(-c2ccccc2)c2nc3ccccc3nc21	.	-2	19	.	.	.
Cc1c(C(=O)OCc2ccc(F)cc2)sc2nc3n(c(=O)c12)CCC3	4458	.	.	-5	0	-2
Cn1c(=O)oc2cc(S(=O)(=O)NCCC(=O)N3CC=C(c4ccccc4)CC3)ccc21	23639*	-1	11	-3	-2	0
COc1ccc(-c2nc3c(n2O)CCC/C3=N\O)cc1	21176*	4	-8	0	-7	?
COc1ccc(OC)c(C(=O)c2ccc(C(=O)Nc3ccccc3)cc2)c1	1894	-2	-9	-1	0	0
COc1cccc(/C=C2\SC(=S)N(CC(=O)N(C)C3CCS(=O)(=O)C3)C2=O)c1 (stereo not drawn)	5987	10	20	4	4	1
SMILES	Bead autofluor	3CLpro inhibitor	VHR inh abs	BoNT F protease	Anthrax LF inh2	BoNT-A LC inh2
CCN(C(=O)COC(=O)c1cc(=O)[nH]c2ccccc12)C1CCS(=O)(=O)C1 (stereo not drawn)	4231	4	26	2	-4	-1
C=CCNC(=O)c1cccc(Br)c1	23849*	-6	-10	-4	-1	-3
CN(C)c1ccc(C=O)c(Oc2ccccc2)c1	3792	.	.	2	0	0
Cc1ccc(-c2cc(C(F)(F)F)n3ncc(C(=O)NCc4ccco4)c3n2)cc1	2702	1	25	-4	-3	0
N#Cc1c(N2CCCCC2)nc(N2CCCCC2)c2c1CCN(Cc1ccccc1)C2	18858*	-2	5	-1	12	?
CC(c1ccccc1)C(CC(=O)O)C(=O)Nc1ccc(Cl)c(Cl)c1 (stereo not drawn)	3661	4	4	0	-5	-1
CCC(=O)Nc1nc(NCc2ccccc2OC)n(-c2ccccc2)n1	4169	0	-12	?	4	-13
O=C(Nc1cccc(Br)c1)c1cccc(OC(=S)N2CCOCC2)c1	5663	2	6	-4	-2	1
CCN(Cc1nc2ccccc2c(=O)[nH]1)Cc1cc(=O)oc2cc(OC)ccc12	4793	-7	23	-12	1	1
